Unmarked numbers belong to inactive results.
Tested on: Vero E6 infected with SARS-CoV-2
Assay: inhibition of SARS-CoV-2 cytopathic effect; higher = more antiviral protection, active = above 15
Details: 48 h

Compound | inhibition of SARS-CoV-2 cytopathic effect (1 nM) [%] | inhibition of SARS-CoV-2 cytopathic effect (8.33 nM) [%] | inhibition of SARS-CoV-2 cytopathic effect (100 nM) [%] | inhibition of SARS-CoV-2 cytopathic effect (833.33 nM) [%] | inhibition of SARS-CoV-2 cytopathic effect (10000 nM)
CCn1cc(C(=O)O)c(=O)c2cc(F)c(N3CCNC(C)C3)c(F)c21 (stereo not given) [lomefloxacin] | 0.57 | -0.12 | -1.13 | 0.73 | -1.41%
Cc1cc(C)c(S(=O)(=O)Nc2cccc(C(F)(F)F)c2)c(C)c1 | -1.28 | 1.26 | 1.15 | 1.42 | 2.48%
COc1ccc2cc1Oc1cc3c(cc1OC)CC[N+](C)(C)[C@H]3Cc1ccc(cc1)Oc1c(OC)c(OC)cc3c1[C@@H](C2)[N+](C)(C)CC3 [metocurine] | -0.82 | 0.93 | 1.08 | -3.28 | -0.33%
NC(=O)c1ccc[n+]([C@@H]2O[C@H](COP(=O)([O-])OP(=O)(O)OC[C@H]3O[C@@H](n4cnc5c(N)ncnc54)[C@H](O)[C@@H]3O)[C@@H](O)[C@H]2O)c1 [nadide] | -2.68 | -2.65 | -0.81 | -0.61 | -0.54%
OC[C@H]1O[C@H](O[C@H]2[C@H](O)[C@@H](O)[C@H](O)O[C@@H]2CO)[C@H](O)[C@@H](O)[C@@H]1O [D-(+)-maltose] | -1.05 | -1.49 | -0.09 | -1.17 | -3.27%
Cc1[nH]nc(C(F)(F)F)c1Cc1sc2c(c1C(=O)N1C[C@](C)(O)CO1)c(=O)n(C)c(=O)n2C(C)C | 1.31 | -1.35 | 1.71 | 0.45 | 2.23%
NC(=O)c1noc([C@H](CCCC2CCCCC2)CC(=O)NO)n1 | 1.44 | -2.89 | 0.07 | -1.38 | -7.78%
CCC1(c2ccc(N)cc2)CCC(=O)NC1=O (stereo not given) [aminoglutethimide] | -0.9 | 2.8 | 3.28 | 2.95 | 2.93%
Nc1nc2c(ncn2COCCO)c(=O)[nH]1 [acyclovir] | 12.6 | 6.63 | 6.1 | 7.16 | 2.2%
CO[C@H]1CC=C2CCN3CCC4=C(CC(=O)OC4)[C@]23C1 | 1.56 | -0.91 | 1.32 | 0.73 | 1.37%
NS(=O)(=O)c1nn2cc(-c3ccccc3)nc2s1 | 8.11 | 1.76 | 0.85 | 0.07 | 0.7%
CN1CCN(c2ccc(/C=C(\C#N)c3ccccc3Br)cc2)CC1 | 2.51 | -1.94 | -3.13 | -2.26 | -2.17%
COc1ccc(S(=O)(=O)N2c3ccc(Cl)cc3[C@](O)(c3ccccc3Cl)[C@@H]2C(=O)N2CCC[C@H]2C(N)=O)cc1OC [relcovaptan] | -0.27 | -0.84 | 0.53 | 1.63 | 2.72%
Oc1ccc(Cl)c2cccnc12 [cloxyquin] | 1.22 | 0.37 | 2.68 | 3.29 | -0.16%
CCCCNC(=O)[C@@H]1Cc2ccccc2N1C(=O)[C@@H](N)CC [butabindide] | 1.64 | 1.33 | -3.07 | 1.68 | 2.75%
CC(=O)c1ccc2c(c1)N(CCCN1CCC(CCO)CC1)c1ccccc1S2 [piperacetazine] | 4.15 | 4.04 | 1.55 | 0.28 | 3.14%
N[C@@H](Cc1ccc(O)cc1)C(=O)O [plovamer-acetate] | -8.12 | -7.1 | -9.88 | -9.04 | -5.19%
CN(C)CCc1c[nH]c2ccc(Cn3cncn3)cc12 [rizatriptan] | -0.4 | 0.07 | -1.66 | -0.7 | -1.6%
CN1C(=O)/C(=C2/C(=O)Nc3ccccc32)c2ccccc21 [meisoindigo] | -1.49 | -3.61 | -2.28 | 1.46 | 18.2% (active)
CCCc1ccc(C(=O)O)cc1 [4-propylbenzoic-acid] | -0.54 | 0.51 | -0.57 | -0.84 | 1.58%
